Screening data: PubChem, National Center for Advancing Translational Sciences (NCATS)
Most compounds without a hit are left out; they make up all but 3.2% or so of the library.
LmPK inhibitor – inhibitors of Leishmania mexicana pyruvate kinase | Q27686 | purified LmPK, Kinase-Glo ATP luminescence, 1 h | Potency, µM (highest dose often 57.5 µM), most hits filed as inhibitors | 0.37% of 290,000 active | AID 1721
Target sequence (Q27686 whole entry, looked up): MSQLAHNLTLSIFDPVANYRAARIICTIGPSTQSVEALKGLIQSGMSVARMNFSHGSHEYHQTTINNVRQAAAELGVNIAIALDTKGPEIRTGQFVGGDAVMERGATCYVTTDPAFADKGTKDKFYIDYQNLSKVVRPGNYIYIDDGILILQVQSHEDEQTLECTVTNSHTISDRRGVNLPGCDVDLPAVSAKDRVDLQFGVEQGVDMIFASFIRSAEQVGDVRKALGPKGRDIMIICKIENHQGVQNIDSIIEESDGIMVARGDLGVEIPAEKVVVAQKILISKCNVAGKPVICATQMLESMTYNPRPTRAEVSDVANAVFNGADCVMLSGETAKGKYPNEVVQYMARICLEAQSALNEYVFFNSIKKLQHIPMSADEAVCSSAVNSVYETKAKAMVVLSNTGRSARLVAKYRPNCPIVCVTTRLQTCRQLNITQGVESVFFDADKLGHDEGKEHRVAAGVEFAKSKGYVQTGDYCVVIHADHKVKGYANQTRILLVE
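Screened at intermediate enzyme activity to detect both inhibitors and activators: LmPK at 0.1 nM, with a 0.5 nM enzyme column as activation reference. PEP 0.5 mM, ADP 0.1 mM; ATP detected by luminescence after 1 h.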
TbPYK inhibitor – T. brucei pyruvate kinase inhibition | AID 624173 | 0.12% of 410,000 active | TbPYK enzyme, Kinase-Glo Plus ATP luminescence, 45 min | Potency, µM (highest dose often 76.8 µM), actives largely listed as inhibitors; further: nearly all actives have a fitted effect of over 50% in size
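T. brucei PYK with substrate was exposed to pin-transferred compounds across a concentration series, then started with 130 uM ADP (final). After 45 min at room temperature, Kinase-Glo Plus luminescence was read, normalized and curve-fitted.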
RE007 growth inh – less growth of the S. pombe RE007 Vpr strain; S. pombe RE007 Vpr strain, BacTiter-Glo ATP luminescence, 24 h; Potency, µM (doses to about 92.2 µM), usual class: inhibitors; 0.21% of 360,000 active; active means well fitted falling curve with a large enough effect; inconclusive means small, poorly fitted or top-dose-only effect; inactive means no such curve, though single readings can be large or run the other way; further: nearly all actives have a fitted effect of over 50% in size
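Fission yeast strain RE007, carrying one chromosomally integrated HIV-1 vpr copy, was seeded at OD 0.01 in PMG+AL medium with 23 nL pinned compound. After 24 h at 30 °C and 99% humidity, viability was read by BacTiter-Glo luminescence.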
Sm TGR inh – blocks Schistosoma mansoni thioredoxin glutathione reductase. AID 485364. 3% of 360,000 active. purified TGR, DTNB reduction, TNB absorbance 405 nm. Potency, µM (highest dose often 114 µM), actives largely listed as inhibitors; further: nearly all actives have a fitted effect of over 60% in size
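TGR 20 nM + NADPH 100 uM (dispensed conc.), cpd preinc 15 min RT; start with NADPH (500 uM addition) then DTNB (15 mM addition). Kinetic TNB absorbance, 405 nm filter. Four-parameter Hill fit across titration.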
AMA1 RON2 block – inhibitors of Plasmodium falciparum AMA1-RON2 interaction. AlphaScreen AMA1-biotinylated RON2 peptide binding. 0.2% of 360,000 active. Potency, µM (doses to about 58.2 µM), usual class: inhibitors; further: nearly all actives have a fitted effect of over 45% in size
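AMA1 (3D7) with his tag at 25 nM final met compounds first, then biotinylated RON2 peptide at 25 nM; detection used donor plus acceptor beads, 10 µg/mL apiece, read by AlphaScreen after 30 min at room temperature.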
Hits are given with their value; . = inactive; ? = inconclusive; / = no result shown; [ ] = another dose, or the depositor's remark. Unless noted, the call rests on the fitted dose curve; in most records, active means well fitted curve in the direction sought with a large enough effect; inconclusive means small, poorly fitted or top-dose-only effect, or another doubt; inactive means no such curve, though single readings can be large; an effect the other way counts as inactive or inconclusive.

SMILES	LmPK inhibitor	TbPYK inhibitor	RE007 growth inh	Sm TGR inh	AMA1 RON2 block
COc1ccc(/C=C2\CCCc3c2nc2ccccc2c3C(=O)O)cc1OC	.	/	/	20µM	/
C=CCn1c(SCc2nc3ccccc3nc2C)nnc1-c1ccoc1C	.	.	.	45µM	.
Oc1ccc(/C=N/Nc2ccc3ccccc3c2)c(O)c1	.	.	.	45µM	.
O=C1C=CC(=O)N1c1ccc(OC(F)F)cc1	.	11µM	2.8µM	0.35µM	.
Nc1c(S(=O)(=O)c2ccccc2)c2nc3ccccc3nc2n1Cc1ccco1	.	.	.	18µM	.
COc1ccc(OC)c(C2Nc3c(C)cc(C)cc3-c3cc(C)nn32)c1 (stereo not drawn)	/	.	/	.	/
CCOc1ccc(C(C)=O)cc1CN1C(=O)c2ccccc2S1(=O)=O	.	.	.	35µM	.
OC1=C(O)c2nc3ccccc3nc21	.	.	.	.	.
CC(C)C[C@H](N)c1nnc(S(=O)(=O)Cc2cccc(F)c2)o1	.	.	.	?	.
Cc1c(Nc2c3c(c(C#N)c4nc5ccccc5n24)CCC3)c(=O)n(-c2ccccc2)n1C	.	/	/	32µM	/
COc1ccc(C(C)=O)cc1COC(=O)c1ccc2c(c1)OCO2	.	.	.	?	.
Cc1ccc(-n2c(CCC(=O)O)ccc2-c2cccs2)cc1	.	.	.	13µM	.
CCc1ccc(C(=O)C(C)OC(=O)CNS(=O)(=O)c2ccc(C)cc2)cc1 (stereo not drawn)	/	.	.	.	.
C=Cc1ccc(Cn2c(SCC(=O)N3CCN(c4ccc(F)cc4)CC3)nc3ccccc32)cc1	/	.	/	.	/
CCOc1cccc(N2C(=O)CC(N(CCc3ccc(OC)c(OC)c3)C(=O)CC)C2=O)c1 (stereo not drawn)	.	.	.	.	.
COc1ccc2c(COC(=O)c3cccc(S(=O)(=O)NCC(C)C)c3)cc(=O)oc2c1	.	.	.	89µM	.
Cc1ccccc1NC(=O)c1sc2nc3c(cc2c1N)CN(Cc1ccccc1)CC3	/	.	/	79µM	/
Cc1ccccc1N1CCN(CCC(=O)Nc2ccc(F)cc2)CC1	.	.	.	39.8µM	.
CCOC(=O)c1cc(CC)sc1N1C(=O)CC(Sc2ccccc2C(=O)O)C1=O (stereo not drawn)	.	.	.	14.1µM	.
Cc1ccccc1NC(=O)N1CCc2cc(S(=O)(=O)N3CCC(C)CC3)ccc21	/	.	/	.	/
CSCCC1C(C#N)=C(N)Oc2n[nH]c(-c3cccs3)c21 (stereo not drawn)	.	.	.	13µM	.
Cc1ccc(-c2ccc(CCC(=O)O)n2-c2ccc(C(=O)O)cc2)cc1	.	.	/	14µM	.
COc1ccc(NC(=O)CCCSc2nc(-c3ccco3)cc(C(F)(F)F)n2)cc1	/	.	/	.	/
O=C(CCSc1ccc(Br)cc1)c1ccc(O)cc1	.	.	/	2.5µM	.
COc1ccc(/C(O)=C2/C(=O)C(=O)N(CCN3CCOCC3)C2c2ccccn2)cc1OC (stereo not drawn)	.	.	.	50µM	.
SMILES	LmPK inhibitor	TbPYK inhibitor	RE007 growth inh	Sm TGR inh	AMA1 RON2 block
CN(C)CC(=O)c1ccc(-c2ccccc2)cc1	.	.	.	?	.
O=C(/C=C/c1ccco1)Nc1ccc2nc3n(c(=O)c2c1)CCCC3	.	.	.	31.6µM	.
Cc1cccc(N2CCN(C(=O)c3ccc4c(c3)NC(=O)C(CSCc3ccc(F)cc3)N4)CC2C)c1 (stereo not drawn)	.	/	/	.	/
COc1ccc(C(=O)C2CCCN(Cc3ccccn3)C2)c(OC)c1 (stereo not drawn)	.	.	.	.	.
Cc1cc(NS(=O)(=O)c2ccc(NC(=O)/C=C/c3ccccc3)cc2)nc(C)n1	/	.	.	/	.
COc1ccc(OC)c(/C=N/N(C)c2ccccc2)c1	.	.	.	.	.
CCOc1ccc(NC(=S)Nc2cccc3cnccc23)cc1	.	.	.	.	.
CN(Cc1ccccc1)c1cc2c(c3c1ccn3C)C1CCC2C1 (stereo not drawn)	/	.	.	/	16µM
CCN(Cc1ccncc1)Cc1c(O)ccc2cc(Br)ccc12	.	.	.	1.8µM	.
Cc1ccc(NC(=O)CN2C(=O)COc3ccc(S(=O)(=O)N4CCCCCC4)cc32)cc1Cl	/	.	/	.	/
COc1ccc(S(=O)(=O)N/N=C(/C)c2ccc(Cl)cc2)cc1	.	.	.	.	.
O=C(NCc1cccnc1)/C(=C\c1ccc(-c2cccc(Cl)c2)o1)S(=O)(=O)c1ccccc1	.	.	.	18µM	.
CCC(=O)Oc1ccc(-c2nc(-c3cccnc3)no2)cc1	7.9µM	.	?	.	.
Cc1ccc(CNS(=O)(=O)c2ccc(C(F)(F)F)cc2)n1C	.	.	.	15.8µM	.
O=S1(=O)CCC(NC2CCCC2)C1 (stereo not drawn)	.	.	.	.	.
CC(=O)OC[C@]12CCC(C)=C[C@H]1O[C@@H]1[C@H](O)[C@@H](OC(C)=O)[C@@]2(C)[C@]12CO2	.	.	3.2µM	.	.
N#CC1=C(N)OC2=C(CC/C2=C\c2ccccc2Cl)C1c1ccccc1Cl (stereo not drawn)	.	.	.	.	.
